# Test results: PubChem BioAssay (NCI)
# About 83,000 compounds went through this panel and 20% of them were active in at least one assay; those are over-represented in the sample as a whole.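 A percent growth of 40 corresponds to 60% growth inhibition; 0 means no net growth; -100 means all cells died. Active threshold: below 10.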 Values without a mark were called inactive. Activity calls are given as the source filed them.
# How the values were obtained:
# Assay in all cases: NCI-60 one-dose screen, 48 h (100 = growth as untreated, 0 = no growth, -100 = all killed)
# Settings in all cases: 10 µM
# [1] = system: NCI-H23 lung
# [2] = system: NCI-H226 lung
# [3] = system: NCI-H322M lung
# [4] = system: HOP-62 NSCLC
# [5] = system: NCI-H460 lung
# [6] = system: HOP-92 NSCLC
# [7] = system: NCI-H522 lung
# [8] = system: A549/ATCC NSCLC
# [9] = system: 786-0 renal
# [10] = system: COLO 205 colon
# [11] = system: DU-145 prostate
# [12] = system: K-562 leukemia
# [13] = system: MALME-3M melanoma
# [14] = system: MDA-MB-231 breast
# [15] = system: RXF 393 renal
# [16] = system: SF-268 CNS
# [17] = system: SF-295 CNS
# [18] = system: SF-539 CNS
# [19] = system: UACC-257 melanoma
# [20] = system: M14 melanoma
Structure (SMILES),growth [1],growth [2],growth [3],growth [4],growth [5],growth [6],growth [7],growth [8],growth [9],growth [10],growth [11],growth [12],growth [13],growth [14],growth [15],growth [16],growth [17],growth [18],growth [19],growth [20]
C=CC(=O)Nc1ccc(C(=O)/C=C/c2ccc(N(C)CCF)cc2)c(O)c1,-26.7% (active),-11% (active),25.6%,-27.5% (active),-9.21% (active),-3.32% (active),-76.9% (active),-60.7% (active),-42.2% (active),-69.1% (active),-51.2% (active),9.77% (active),-50.1% (active),17%,-82.4% (active),-19.7% (active),-4.58% (active),-81.5% (active),-61.6% (active),-56.3% (active)
COc1ccc2c3nc4cc(C)c(C)cc4nc3n(CCN(C)C)c2c1,8.28% (active),12.1%,0.682% (active),8.8% (active),-50.6% (active),27.1%,-22.4% (active),-59.8% (active),-42.7% (active),62.5%,-3.48% (active),3.09% (active),-86% (active),-10% (active),-25.5% (active),27.8%,-59.4% (active),-88.1% (active),10.5%,-73.5% (active)
COc1ccc(-c2ccc(/C=N/NC(=O)c3[nH]c4ccc(Br)cc4c3-c3ccccc3)s2)cc1,68.8%,105%,92.3%,96.1%,27.7%,120%,82.9%,71.9%,112%,97.6%,104%,87.6%,115%,59.5%,74.2%,60%,71.6%,71.7%,106%,106%
CC(C)CCSc1nc(NC2CC2)c(C#N)c(-c2ccc(C(C)C)cc2)n1,101%,106%,113%,94.9%,120%,114%,90.7%,106%,93.6%,126%,120%,100%,108%,105%,113%,121%,100%,101%,103%,109%
COC[C@@H](CC(C)C)N=C1NC(=O)/C(=C/c2ccc3ncoc3c2)N1,-14.2% (active),0.124% (active),20.4%,14.4%,6.38% (active),15.8%,-16.2% (active),13.7%,22.2%,-16.1% (active),22.6%,14.4%,32.5%,12.3%,-8.35% (active),22%,34.4%,-5.08% (active),11.5%,41%
O=C1NC(=NC23CC4CC(CC(C4)C2)C3)N/C1=C\c1ccc2ncsc2c1,-10.3% (active),-4% (active),4.94% (active),9.31% (active),7.74% (active),5.85% (active),-7.87% (active),16.5%,16.1%,-29.6% (active),6.29% (active),10.5%,2.66% (active),-8.83% (active),-63.6% (active),-11.5% (active),13%,-23.9% (active),26.7%,42%
COc1ccc2nc(Nc3cccc(NC(=O)c4ccc(CN5CCN(C)CC5)c(C(F)(F)F)c4)c3)ccc2c1,-94.9% (active),-46.9% (active),-64% (active),-77.6% (active),-84.5% (active),-57% (active),-85.7% (active),-54.7% (active),-55.3% (active),-90.3% (active),-32.8% (active),-70.8% (active),-91.8% (active),-82.7% (active),-75.7% (active),-55.2% (active),-97.7% (active),-99.8% (active),-83.9% (active),-50.1% (active)
COc1ccsc1/C=N/NC(=O)c1[nH]c2ccc(Br)cc2c1-c1ccccc1,9.07% (active),17.2%,34.3%,26.3%,0.114% (active),-5.64% (active),-34.4% (active),11.7%,1.8% (active),-32.4% (active),11.7%,1.22% (active),22.3%,3.17% (active),30.8%,17.2%,-7.83% (active),-18.5% (active),11.4%,5.95% (active)
COc1ccc(C(=O)Nc2ccc(-c3ccc4c(c3)NC(=O)/C4=C\c3ccc[nH]3)cc2)cc1,41.5%,-4.15% (active),86.6%,63.1%,14.9%,97.5%,64.2%,74.4%,20.4%,48.1%,-25.7% (active),67.5%,50.9%,25.6%,8.7% (active),0.17% (active),-76.1% (active),76.8%,77.5%,28.1%
O=C(c1ccc(Cl)cc1)C1[C@H](c2ccccc2Br)[C@@H](c2ccccc2)NC12C(=O)Nc1ccc(Cl)cc12 (stereo not given in full),-22.3% (active),18.9%,44.7%,38.9%,-13.5% (active),23%,3.07% (active),19.8%,17.6%,8.59% (active),29.1%,7.94% (active),51.8%,5.9% (active),-33.7% (active),23.4%,15.2%,39.7%,42.5%,25.2%
CC(C)(C)Nc1nc2cc(Cl)c(Cl)cc2nc1S(C)(=O)=O,-63.6% (active),-83% (active),98%,88.1%,73.1%,-5.25% (active),-80.6% (active),94.1%,44%,31.2%,57.2%,-5.97% (active),-78.5% (active),26.7%,6.24% (active),73.7%,91.1%,47.3%,70.6%,5.68% (active)
COC(=O)CC1CC1C1Cc2c(nc(N(C)S(C)(=O)=O)nc2C(C)C)-c2ccc(F)cc21 (stereo not given),69.1%,78.8%,96.8%,109%,94.6%,84%,55.6%,92.3%,86%,90.8%,92.7%,34.3%,112%,69.3%,79.8%,93.8%,72.4%,96%,83.8%,70.4%
C/C(=C\CSc1ccccc1C(=O)O)CCCC(C)CCCC(C)CCCC(C)C (stereo not given),35.5%,77.5%,65.8%,57.6%,39.6%,71.4%,23.3%,41.3%,67.3%,87.8%,67.1%,36.2%,86.4%,75.9%,87.8%,51.5%,40.6%,61.1%,80.7%,60%
CO[C@@H]1CSSC1Cn1nc(-c2ccc(Oc3ccccc3)cc2)c2c(N)ncnc21 (stereo not given in full),46.4%,31.1%,63%,86.4%,16.5%,35.9%,1.33% (active),35.7%,45.3%,52%,49.8%,4.87% (active),8.55% (active),52.1%,28.8%,39.5%,47.8%,44.1%,10.9%,-90.6% (active)
CN1CCN(Cc2ccc(C(=O)Nc3cccc(Nc4ccc5cc(O)ccc5n4)c3)cc2C(F)(F)F)CC1,-66% (active),26.5%,-28.9% (active),-66.5% (active),-74.6% (active),-46.2% (active),-68.8% (active),-11.5% (active),-47% (active),-85.4% (active),-16.1% (active),-55.8% (active),-88.7% (active),-55% (active),-87.8% (active),-26% (active),-96.9% (active),-95.5% (active),-79.1% (active),-40.2% (active)
COc1ccc(N(C)c2cc(C#N)nc3ccccc23)cc1N,9.56% (active),25.4%,47.9%,36.2%,0.907% (active),58.1%,-25.9% (active),17.8%,22.6%,-76.8% (active),20.3%,10.7%,62.1%,12.2%,57.2%,22%,15.8%,-23.7% (active),63.3%,26.5%
